# The source made the active and inactive calls. Calls follow the shape of the dose curve; as a rule, active = well fitted activation curve with a large enough effect; inconclusive = small, poorly fitted or top-dose-only effect; inactive = flat fitted curve, though single readings scatter.
# Assay: Confirmation and Secondary Assay for Modulators of Hemoglobin Beta Chain Splicing at IVS2 654 locus (AID 910);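 also: HeLa cells stably carrying EGFP split by mutant beta-globin IVS2-654 intron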
# Conditions: HeLa EGFP-654 splicing reporter, GFP fluorescence, 48 h; series mostly up to 46.1 µM; activation (splicing correction): at the top concentration
# How it was run: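 HeLa cells stably expressing EGFP interrupted by β-globin IVS2-654 intron, seeded overnight in Opti-MEM/2% FCS, then treated 2 days at 37 °C. Restored splicing read as total peak GFP intensity per well by laser scanning cytometry (488 nm excitation, 500–520 nm emission); 500 nM antisense PNA as control.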
# Also: % of control where 0% means no effect.
row,Structure (SMILES),activation (splicing correction)
1,CNCC(O)c1ccc(O)c(O)c1 (stereo unspecified),3.99% (inactive)
2,Cc1ccc(C(C)C)cc2c(C)ccc1-2,-1.57% [at 38.3 µM] (inactive)
3,O=C1NS(=O)(=O)c2ccccc21,1.15% (inactive)
4,CCn1cc(C(=O)O)c(=O)c2cnc(N3CCNCC3)nc21,-5.22% (inactive)
5,CCCCCCCCCCCCCCCCCCOCC(O)CO (stereo unspecified),0.24% [at 38.3 µM] (inactive)
6,CN(C)CCN(Cc1ccccc1)c1ccccn1,1.33% [at 38.3 µM] (inactive)
7,Nc1ccc(S(=O)(=O)Nc2ccc(Cl)nn2)cc1,7.19% (inactive)
8,O=C(Oc1ccccc1C(=O)O)c1ccccc1O,9.6% (inactive)
9,CN(C)CCOC(C)(c1ccccc1)c1ccccn1 (stereo unspecified),8.21% (inactive)
10,CC(C)(C(=O)O)c1ccc(C(O)CCCN2CCC(C(O)(c3ccccc3)c3ccccc3)CC2)cc1 (stereo unspecified),-1.14% [at 38.3 µM] (inactive)
11,NC(=O)NC(=O)Cc1ccccc1,6.58% (inactive)
12,CNCCC(Oc1ccc(C(F)(F)F)cc1)c1ccccc1 (stereo unspecified),-2.35% (inactive)
13,CC(CN1c2ccccc2Sc2ccccc21)N(C)C (stereo unspecified),7.86% (inactive)
14,O=c1cc[nH]c(=S)[nH]1,10.5% (inactive)
15,NCC(=O)CCC(=O)O,6.6% (inactive)
16,CN(C)CC[C@@H](c1ccc(Cl)cc1)c1ccccn1,-1.48% (inactive)
17,NS(=O)(=O)c1cc2c(cc1C(F)(F)F)NC(Cc1ccccc1)NS2(=O)=O (stereo unspecified),6.17% (inactive)
18,O=C(O)c1ccccc1O,4.86% (inactive)
19,CC1(C)OC(=O)NC1=O,6.47% (inactive)
20,CC(COc1ccccc1)NC(C)C(O)c1ccc(O)cc1 (stereo unspecified),0.744% (inactive)
21,CN1CCOC(c2ccccc2)c2ccccc2C1 (stereo unspecified),0.405% (inactive)
22,OCC(O)CN1CCN(c2ccccc2)CC1 (stereo unspecified),3.77% (inactive)
23,CC1=C(CC(=O)O)c2cc(F)ccc2/C1=C\c1ccc(S(C)=O)cc1 (stereo unspecified),-0.715% (inactive)
24,CSc1ccc2c(c1)N(CCC1CCCCN1C)c1ccccc1S2 (stereo unspecified),-4.02% (inactive)
25,Cn1cc[nH]c1=S,-1.18% (inactive)
26,O=C(CCCN1CCN(c2ccccn2)CC1)c1ccc(F)cc1,2.74% (inactive)
27,Nc1ccc(S(=O)(=O)NC(=O)c2ccccc2)cc1,5.05% (inactive)

# Assay: Confirmation and Secondary Assay for Modulators of Hemoglobin Beta Chain Splicing at IVS2 705 locus (AID 930);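 also: HeLa cells stably expressing the EGFP-705 splicing reporter; GFP fluorescence per well restored by corrected splicing of the IVS2-705 intron in EGFP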
# Conditions: HeLa EGFP-705 splicing reporter, GFP fluorescence, 48 h; series mostly up to 46.1 µM; activation: at the top concentration
# How it was run: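 Splice-correction reporter: EGFP cDNA split by beta-globin intron 2 bearing the 705 mutation, stably in HeLa. Compound incubation 2 days, 37C; fluorescent objects 5-250 µm summed per well.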
row,Structure (SMILES),activation
1,Cc1ccc(C(C)C)cc2c(C)ccc1-2,-0.122% [at 38.3 µM] (inactive)
2,O=C1NS(=O)(=O)c2ccccc21,2.15% (inactive)
3,CN(C)CCN(Cc1ccccc1)c1ccccn1,1.56% [at 38.3 µM] (inactive)
4,CC(CN1c2ccccc2Sc2ccccc21)N(C)C (stereo unspecified),-0.775% (inactive)
5,NCC(=O)CCC(=O)O,-0.615% (inactive)
6,CC1(C)OC(=O)NC1=O,0.229% (inactive)
7,CN1CCOC(c2ccccc2)c2ccccc2C1 (stereo unspecified),4.77% (inactive)
8,CSc1ccc2c(c1)N(CCC1CCCCN1C)c1ccccc1S2 (stereo unspecified),-0.911% (inactive)
9,O=C(CCCN1CCN(c2ccccn2)CC1)c1ccc(F)cc1,0.138% (inactive)

# — PubChem BioAssay (NCATS)
